This is part of a sample that, as a whole, favours compounds with a hit. Of some 79,000 tested, about 15% had one in any assay. Values without a mark were called inactive. Calls of active or inactive are those of the source. Rule as the data show it: active = growth inhibition above about 70%; inactive = the rest.

Results on nine compounds are retold here after PubChem BioAssay (NCI).

Test [1] is described as follows: NCI Yeast Anticancer Drug Screen. Data for the rad50 strain (AID 155).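 Also: 0% = growth of vehicle-only cultures of the same strain.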 Particulars: S. cerevisiae rad50 strain growth inhibition, active compounds read high. The method, boiled down:
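Inhibition values express reduced yeast growth in compound-treated cultures relative to vehicle-treated controls.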

Test [2] can be described thus: NCI Yeast Anticancer Drug Screen. Data for the mec2-1 strain (AID 157). Particulars: S. cerevisiae mec2-1 strain, active compounds read high. The essentials:
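mec2-1 yeast strain, carrying an alteration in DNA damage repair or cell cycle control, was exposed to compounds; growth inhibition was measured relative to vehicle-treated controls.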

Test [3] can be described thus: NCI Yeast Anticancer Drug Screen. Data for the sgs1 mgt1 strain (AID 161).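 Also: 0% = growth of cultures given vehicle only.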 The note with it: S. cerevisiae sgs1 mgt1 strain, active compounds read high. The method, boiled down:
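Growth of a repair-deficient yeast mutant was monitored after compound treatment and expressed as inhibition relative to vehicle-treated cultures.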

A short description of test [4]: NCI Yeast Anticancer Drug Screen. Data for the cln2 rad14 strain (AID 165).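 Also: 0% = growth equal to vehicle treated cultures.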 Particulars: S. cerevisiae cln2 rad14 strain, active compounds read high. The method, boiled down:
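Yeast carrying cln2 and rad14 alterations (cell cycle control and DNA damage repair) were exposed to compounds. Growth inhibition was measured against vehicle-treated controls.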

The nature of test [5]: NCI Yeast Anticancer Drug Screen. Data for the bub3 strain (AID 167). Particulars: S. cerevisiae bub3 mutant strain, active compounds read high. The essentials: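 Steps: expose the mutant yeast strain to compound; grow alongside vehicle-treated cultures; measure growth; express inhibition against the vehicle cultures.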
Test [6] is described as follows: NCI Yeast Anticancer Drug Screen. Data for the mlh1 rad18 strain (AID 175). The note with it: S. cerevisiae mlh1 rad18 strain growth inhibition, active compounds read high. The method, boiled down: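 Growth inhibition of the yeast strain was measured after compound exposure and expressed relative to vehicle-treated controls. The strain carries defined defects in DNA damage repair.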

Setting [7] is: at 5.0 µM (retest, dose inferred, filed as 0.5).
Where [8] appears, read: at 50.0 µM (retest, dose inferred, filed as 5.0).

As for `Nc1ccc(C(=O)/C=C/c2ccccn2)cc1`, the growth inhibition was 3% in test [1] (setting [7]); 45% in test [1] (setting [8]); 8.2% in test [1] (at 50.0 µM); -6% in test [2] (setting [7]); 64% in test [2] (setting [8]); 31.4% in test [2] (at 50.0 µM). The growth inhibition is 1% in test [3] (setting [7]); 60% in test [3] (setting [8]); 17.8% in test [3] (at 50.0 µM); 9% in test [4] (setting [7]); 38% in test [4] (setting [8]); 17.6% in test [4] (at 50.0 µM). In addition, the growth inhibition was -1% in test [5] (setting [7]); 79% (active) in test [5] (setting [8]); 66.8% in test [5] (at 50.0 µM); 6% in test [6] (setting [7]); 82% (active) in test [6] (setting [8]); 27.9% in test [6] (at 50.0 µM).

For `CCCCC(=O)OC1=C(Br)C(=O)c2ccccc2C1=O`, the growth inhibition is 20% in test [1] (setting [7]); 98% (active) in test [1] (setting [8]); 96.3% (active) in test [1] (at 50.0 µM); 24% in test [2] (setting [7]); 100% (active) in test [2] (setting [8]); 63% in test [2] (at 50.0 µM). Besides, the growth inhibition in test [3] (setting [7]) is 10%; in test [3] (setting [8]), 96% (active); in test [3] (at 50.0 µM), 81.1% (active); in test [4] (setting [7]), 3%; in test [4] (setting [8]), 88% (active); in test [4] (at 50.0 µM), -11.8%. The growth inhibition is 14% in test [5] (setting [7]); 97% (active) in test [5] (setting [8]); 13.8% in test [5] (at 50.0 µM); 37% in test [6] (setting [7]); 98% (active) in test [6] (setting [8]); 75.3% (active) in test [6] (at 50.0 µM).

Take `Cc1c2ncccc2cc2oc3ccccc3c(=O)c12`: the growth inhibition is 67% in test [1] (setting [7]); 9% in test [1] (setting [8]); 62.7% in test [1] (at 50.0 µM); 24% in test [2] (setting [7]); 78% (active) in test [2] (setting [8]); 14.8% in test [2] (at 50.0 µM). Also, the growth inhibition was 37% in test [3] (setting [7]); 6% in test [3] (setting [8]); 24.4% in test [3] (at 50.0 µM); 16% in test [4] (setting [7]); 37% in test [4] (setting [8]); 13.8% in test [4] (at 50.0 µM). The growth inhibition in test [5] (setting [7]) was 15%; in test [5] (setting [8]), 75% (active); in test [5] (at 50.0 µM), 19.9%; in test [6] (setting [7]), 23%; in test [6] (setting [8]), 10%; in test [6] (at 50.0 µM), 68.7%.

On to `Cn1c2c(c3nc(N)nc(N)c3c1=O)CCc1ccccc1-2`, for which the growth inhibition in test [1] (setting [7]) is 6%; in test [1] (setting [8]), 21%; in test [1] (at 50.0 µM), 72.8% (active); in test [2] (setting [7]), 0%; in test [2] (setting [8]), 31%; in test [2] (at 50.0 µM), 26.3%. Besides, the growth inhibition in test [3] (setting [7]) is 8%; in test [3] (setting [8]) it was 39%; in test [3] (at 50.0 µM), 69.5%; in test [4] (setting [7]) it was -2%; in test [4] (setting [8]), 37%; in test [4] (at 50.0 µM), 42.8%. In addition, the growth inhibition in test [5] (setting [7]) was -1%; in test [5] (setting [8]), 39%; in test [5] (at 50.0 µM) it was 68.5%; in test [6] (setting [7]), 0%; in test [6] (setting [8]) it was 36%; in test [6] (at 50.0 µM), 44.4%.

As to `Clc1ncccc1-n1cccc1/C=N\N=C/c1cccn1-c1cccnc1Cl`, the growth inhibition in test [1] (setting [7]) was 5%; in test [1] (setting [8]) it was 98% (active); in test [1] (at 50.0 µM), 7.25%; in test [2] (setting [7]) it was 5%; in test [2] (setting [8]), 98% (active); in test [2] (at 50.0 µM), 6.3%. The growth inhibition is 8% in test [3] (setting [7]); 94% (active) in test [3] (setting [8]); -10.6% in test [3] (at 50.0 µM); 4% in test [4] (setting [7]); 93% (active) in test [4] (setting [8]); 30.4% in test [4] (at 50.0 µM). Further, the growth inhibition in test [5] (setting [7]) is 6%; in test [5] (setting [8]), 97% (active); in test [5] (at 50.0 µM), -4.95%; in test [6] (setting [7]) it was -1%; in test [6] (setting [8]) it was 99% (active); in test [6] (at 50.0 µM) it was 21.7%.

As to `CCOC(=O)C1CC2(CCC1N)c1ccccc1-c1ccccc12` (configuration not stated), the growth inhibition is 3% in test [1] (setting [7]); 28% in test [1] (setting [8]); 28.6% in test [1] (at 50.0 µM); -5% in test [2] (setting [7]); 8% in test [2] (setting [8]); 47.5% in test [2] (at 50.0 µM). Moreover, the growth inhibition was -2% in test [3] (setting [7]); 27% in test [3] (setting [8]); 44.5% in test [3] (at 50.0 µM); -5% in test [4] (setting [7]); 34% in test [4] (setting [8]); 22.9% in test [4] (at 50.0 µM). Moreover, the growth inhibition was -5% in test [5] (setting [7]); 23% in test [5] (setting [8]); 90.7% (active) in test [5] (at 50.0 µM); 1% in test [6] (setting [7]); 81% (active) in test [6] (setting [8]); 37.5% in test [6] (at 50.0 µM).

With `CC1(c2ccccc2)NC(=O)N(CC(=O)N(c2ccccc2)c2ccccc2)C1=O` (configuration not stated), the growth inhibition in test [1] (setting [7]) is 12%; in test [1] (setting [8]), 28%; in test [1] (at 50.0 µM) it was 49.4%; in test [2] (setting [7]), 15%; in test [2] (setting [8]), 33%; in test [2] (at 50.0 µM) it was 23.6%. For the same compound, the growth inhibition in test [3] (setting [7]) is 9%; in test [3] (setting [8]), 30%; in test [3] (at 50.0 µM), 33.5%; in test [4] (setting [7]) it was 14%; in test [4] (setting [8]), 55%; in test [4] (at 50.0 µM), 40.5%. The growth inhibition in test [5] (setting [7]) was 8%; in test [5] (setting [8]) it was 38%; in test [5] (at 50.0 µM) it was 33.7%; in test [6] (setting [7]), 12%; in test [6] (setting [8]), 39%; in test [6] (at 50.0 µM) it was 52.1%.

For `Cc1ccc(C(C)(C)C)c(O)c1O`, the growth inhibition is 4% in test [1] (setting [7]); 98% (active) in test [1] (setting [8]); 91.2% (active) in test [1] (at 50.0 µM); -18% in test [2] (setting [7]); 98% (active) in test [2] (setting [8]); 91.7% (active) in test [2] (at 50.0 µM). Further, the growth inhibition was 1% in test [3] (setting [7]); 52% in test [3] (setting [8]); 92.1% (active) in test [3] (at 50.0 µM); 8% in test [4] (setting [7]); 98% (active) in test [4] (setting [8]); 91.8% (active) in test [4] (at 50.0 µM). For the same compound, the growth inhibition in test [5] (setting [7]) was -9%; in test [5] (setting [8]), 98% (active); in test [5] (at 50.0 µM), 91.4% (active); in test [6] (setting [7]), -25%; in test [6] (setting [8]), 97% (active); in test [6] (at 50.0 µM), 90.5% (active).

Turning to `O=c1cccccc1[O-].O=c1cccccc1[O-].O=c1cccccc1[O-].[Nd+3]`, the growth inhibition in test [1] (setting [7]) was 11%; in test [1] (setting [8]), 11%; in test [1] (at 50.0 µM) it was 91.9% (active); in test [2] (setting [7]), 20%; in test [2] (setting [8]) it was 20%; in test [2] (at 50.0 µM), 91% (active). The growth inhibition in test [3] (setting [7]) was 15%; in test [3] (setting [8]) it was 15%; in test [3] (at 50.0 µM), 89.3% (active); in test [4] (setting [7]), 3%; in test [4] (setting [8]), 3%; in test [4] (at 50.0 µM), 80.9% (active). Besides, the growth inhibition in test [5] (setting [7]) was 9%; in test [5] (setting [8]), 9%; in test [5] (at 50.0 µM), 92.5% (active); in test [6] (setting [7]), 13%; in test [6] (setting [8]), 13%; in test [6] (at 50.0 µM), 87.2% (active).
